FBW7 act: FBW7 E3 ligase activators, primary screen, biochemical, AlphaScreen, human. normalized activity (activation), % at 26.1 µM. AID 1259310, 2017. actives 0.13% (n = 650,000). AlphaScreen FBW7–phospho-cyclin E peptide binding, activator screen. F-box/WD repeat-containing protein 7 (Homo sapiens), Q969H0; in the data active = normalized activity above about 1.9%;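 note: purified mutant Fbw7 with reduced substrate affinity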
GPR151 activ: activators of human GPR151, primary screen, cell-based, PathHunter beta-arrestin, luminescence. actives 1% (n = 650,000). activation, % at 11.2 µM. PathHunter beta-arrestin GPR151 cells; in the data active = activation above about 4.9%;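 note: 0% = median of compound wells and 100% = cells with positive control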
TEAD-YAP block: TEAD-YAP interaction inhibition, primary screen, TEAD-YAP interaction inhibitor project, luminescence, HEK-TIYL cells. actives 1.4% (n = 640,000). inhibition, % at 9.12 µM. AID 1259422, 2018. TEAD-Gal4/YAP UAS-luciferase luminescence; in the data active = inhibition above about 32%;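 note: 0% = median of test compound wells and 100% = reference inhibitor wells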
MITF inh: MITF inhibitors, primary screen, biochemical, AlphaScreen, human | Microphthalmia-associated transcription factor (Homo sapiens), O75030 | AlphaScreen MITF homodimerization, bead proximity signal | inhibition, % at 2.6 µM | actives 0.91% (n = 650,000) | AID 1259374, 2018; in the data active = inhibition above about 50%;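 note: 0% = vehicle wells with protein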
Target sequence (O75030 whole entry, looked up): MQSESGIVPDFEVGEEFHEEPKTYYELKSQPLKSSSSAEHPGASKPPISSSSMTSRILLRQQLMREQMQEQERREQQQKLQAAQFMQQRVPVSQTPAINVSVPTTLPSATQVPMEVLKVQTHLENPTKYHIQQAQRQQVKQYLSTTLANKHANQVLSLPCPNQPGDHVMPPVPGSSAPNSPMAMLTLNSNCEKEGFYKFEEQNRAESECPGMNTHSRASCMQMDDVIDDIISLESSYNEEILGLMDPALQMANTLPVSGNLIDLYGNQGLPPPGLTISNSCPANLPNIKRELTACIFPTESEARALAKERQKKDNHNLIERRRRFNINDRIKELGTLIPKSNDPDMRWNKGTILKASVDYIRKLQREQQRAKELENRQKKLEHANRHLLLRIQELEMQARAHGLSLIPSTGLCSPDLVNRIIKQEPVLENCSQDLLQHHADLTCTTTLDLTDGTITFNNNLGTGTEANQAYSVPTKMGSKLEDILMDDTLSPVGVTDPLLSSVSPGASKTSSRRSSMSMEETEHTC
MITF inh conf: MITF inhibitors, retest of hits, confirmation, biochemical, AlphaScreen, triplicate; AlphaScreen MITF homodimerization, biotin/His-MITF beads; shares compounds with MITF inh; actives 16% (n = 4,700); inhibition, % at 2.6 µM;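 active = inhibition above a cutoff derived from the DMSO control wells, cut at about 28% in these data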;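 note: 0% = MITF dimer wells with DMSO only; inhibitors lower the bead chemiluminescence by keeping MITF from dimerizing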
AlphaScreen DR: AlphaScreen optical interference compounds, dose response, counter-screen, biochemical, HTS; shares compounds with MITF inh; AlphaScreen optical interference counterscreen, cell-free; IC50, µM; actives 6% (n = 480); call rule not given here
AlphaScreen intf2: AlphaScreen optical interference compounds, counter-screen for MITF inhibitor project, biochemical, triplicate. LysRS AlphaScreen counterscreen, signal interference. actives 7.6% (n = 4,700). AID 1259376, 2018. shares compounds with MITF inh. inhibition, % at 2.6 µM;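 active = inhibition above a cutoff derived from the DMSO control wells, cut at about 30% in these data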
Numbers without * were called inactive; . = not tested or not shown; ! = a repeat was not active. Most compounds without a hit are left out; they make up all but 3.5% or so of the library.

SMILES	FBW7 act	GPR151 activ	TEAD-YAP block	MITF inh	MITF inh conf	AlphaScreen intf2	others
CN1CCCc2cc(C(CNC(=O)c3c(F)cccc3F)N3CCCCC3)ccc21 (stereo not given)	0	0	-10	1	.	.
CC(C)c1ccc(NC(=O)c2ccc([N+](=O)[O-])cc2)cc1	0	-1	-20	21	.	.
Cc1ccc(NC(=O)CSc2nnc(NC(=O)COc3ccc(Cl)cc3)s2)cc1	0	0	1	11	.	.
O=C(c1ccc([N+](=O)[O-])cc1)N1CCN(Cc2ccccc2Br)CC1	0	0	1	58*	-12	-3
OC(COc1ccccc1F)CN1CCN(c2ccccc2)CC1 (stereo not given)	0	4	7	2	.	.
CN(C)CCCNS(=O)(=O)c1ccc2c(c1)OCCO2	0	-2	-4	63*	16	16
Cc1ccccc1-c1nc(CSCC(=O)N2CCOCC2)c(C)o1	0	1	12	-3	.	.
Cc1ccc(C)c(OCCCN2CCOCC2)c1	0	1	2	10	.	.
O=C(Nc1nnc(S(=O)(=O)NCc2ccccc2)s1)c1cccc([N+](=O)[O-])c1	0	0	5	1	.	.
Cc1ccc(C)c(NC(=O)C(=O)NC2CCC(C)CC2)c1 (stereo not given)	0	1	4	5	.	.
Cc1ccc(C(C)C)cc1OCCN1CCOCC1	0	0	14	51*	-11	-7
Cc1cc(C)nc(N2C(=O)c3ccccc3C2=O)n1	0	0	3	-3	.	.
CN(C)c1ccc(O)c2c1C[C@H]1C[C@H]3[C@H](N(C)C)C(=O)C(C(N)=O)=C(O)[C@@]3(O)C(=O)C1=C2O	0	1	0	73*!	64*	-15	AlphaScreen DR=>6.5
COc1ccc(-c2ncn(-c3ccc(Nc4ncc5ccc(-c6cnn(C)c6)cc5n4)cc3)n2)cn1	1	0	9	55*	12	8
CCCC(=O)N1CCC(O)(c2cccc(F)c2)CC1	0	-1	5	19	.	.
COc1cc(CN2CCN(Cc3ccc(F)cc3)CC2)cc(OC)c1OC	0	1	-2	84*	13	10
NC(=O)c1cc(N2CCN(c3ccccn3)CC2)nc2ccccc12	0	-2	-10	-6	.	.
O=c1[nH]c(-c2ccc([N+](=O)[O-])cc2)nc2sc3c(c12)CCCC3	0	0	-57	-2	.	.
COc1ccc(CN2CCN(C(=O)c3cccc(F)c3)CC2)cc1Br	0	-1	3	59*	15	15
OC(CON=C1c2ccccc2-c2ccccc21)CN1CCNCC1 (stereo not given)	-1	1	-4	77*	12	12
c1ccc(OCCNc2nc(Nc3ccc(N4CCOCC4)cc3)nc3c2ncn3-c2ccsc2)cc1	0	-2	-1	17	.	.
C/C(=N/NC(=O)c1ccccn1)c1cccc([N+](=O)[O-])c1	0	-3	-21	18	.	.
c1cncc(-c2cc(NCCCn3ccnc3)nc(-c3cccnc3)n2)c1	-1	2	8	65*	29*	39*
CC(C)N(Cc1ccccc1)C(=O)Cn1ncc2c3ccccc3n(C)c2c1=O	0	-1	4	8	.	.
Nc1ncnc2c1ncn2[C@@H]1O[C@H](CO)[C@@H](O)[C@H]1O	0	1	-9	-7	.	.
SMILES	FBW7 act	GPR151 activ	TEAD-YAP block	MITF inh	MITF inh conf	AlphaScreen intf2	others
CCCNC(=O)c1cccc(Nc2ccccn2)c1	0	0	-21	-2	.	.
Oc1c(C(Nc2nccs2)c2cccs2)ccc2cccnc12 (stereo not given)	-1	-2	26	33	.	.
O=C(CSc1nsc(SCC(=O)Nc2ccc(Cl)c(Cl)c2)n1)Nc1ccc(Cl)c(Cl)c1	0	1	-10	59*	39*	11
CS(=O)(=O)N1CCN(Cc2nc3ccccc3[nH]2)CC1	0	-1	0	72*	8	12
CN(C)CC(C)(C)CNCC(=O)Nc1ccc(F)c(F)c1F	0	0	1	70*	1	-2
OC(CNC1CC1)COCc1ccccc1F (stereo not given)	0	-1	1	59*	8	-11
COc1ccc(-c2cc(C(=O)Nc3ccc(OC)cc3OC)no2)cc1	0	0	6	6	.	.
CCc1[nH]nc2c1C(c1ccccc1Cl)C(C#N)=C(N)O2 (stereo not given)	0	-1	1	-5	.	.
O=C(CC1CCCCC1)N1CCC2(CC1)CC2C(=O)N1CCN(c2ccccc2)CC1 (stereo not given)	0	0	3	-2	.	.
Nc1ncc(Br)cc1S(=O)(=O)NC1CCCCC1	0	-1	3	-2	.	.
CCCCc1c(C)c(C#N)c2nc3ccccc3n2c1N1CCC(C)CC1	0	0	-4	53*	13	-7
Cc1cccc(N2CCN(Cc3nnnn3Cc3cccs3)CC2)c1C	0	-2	-15	2	.	.
COC(=O)c1c(NC(=O)c2ccc([N+](=O)[O-])o2)sc(Cc2ccc3c(c2)OCO3)c1C	0	2	2	55*	47*	15	AlphaScreen DR=>6.4
Cc1cc(C)nc(SCc2cc(=O)c(OC(=O)C3(c4ccc(Cl)cc4)CCCC3)co2)n1	0	-1	0	102*	3	-7
Fc1cc(-c2ccnc(Nc3ccc(-n4cnc(Br)n4)cc3)n2)cc(N2CCOCC2)c1	0	0	6	-8	.	.
O=S(=O)(c1cccs1)N1CCN(CC(O)COc2ccccc2F)CC1 (stereo not given)	0	-2	-4	66*	-15	-2
CN1CCN(CC(=O)c2ccccc2F)CC1	0	0	4	78*	10	15
Cn1c(=O)cc(N2CCCC2)n(Cc2ccc(F)cc2F)c1=O	0	-1	1	10	.	.
Brc1csc(CN2CCN(Cc3ccc4c(c3)OCO4)CC2)c1	1	0	0	62*	10	13
COc1ccc(CN2CCN(Cc3cccc4ccccc34)CC2)cc1Br	0	-1	-8	72*	0	-2
COc1ccc(OC)c(-c2nc(Nc3ccccc3F)sc2CC(=O)O)c1	0	0	-14	3	.	.
Oc1c(C(Nc2ccccn2)c2ccccn2)ccc2cccnc12 (stereo not given)	0	1	17	26	.	.
Cc1ccc(NC(=O)CN(Cc2ccccc2)S(=O)(=O)c2ccc(Br)cc2)cc1C	0	0	-8	59*	-2	5
O=C(CN(c1ccc(Cl)c(C(F)(F)F)c1)S(=O)(=O)c1ccccc1)NCc1cccnc1	0	0	5	51*	-4	-6
COc1ccc(C/C(N)=N/OC(=O)c2ccc(C)cc2)cc1	1	-1	-19	7	.	.
CC(C)C[C@H]1C(=O)N2CCN(C(=O)NC3CCCCC3)C[C@@H]2C(=O)N1C	0	-1	1	70*	71*	-10	AlphaScreen DR=>6.5

Source: PubChem BioAssay
